Measured values taken from the supplement of paper PMC6555819.

System: VDR:RXRa (NR concentration 270 nM, RXRa partner concentration 90 nM)
Assay: PBM binding z-score (relative to random genomic background probes); higher = stronger binding; sequences stand for … in GC…GCGATTGACAGCGTAGAATGAAGG
Description: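 Protein-binding microarray (Agilent 4x180K custom design, double-stranded 60-nt probes: 5' GC cap, 34-nt variable region, 24-nt constant primer region; full probe sequence given). Purified or IVT nuclear receptor:RXRα heterodimers (3:1 NR:RXRα, mostly 270:90 nM) or homodimers were incubated for 1 h in PBS with 2% milk and no ligand, then detected with Alexa488 antibodies. Fluorescence from o1-orientation probes (~5 replicates averaged) was converted to z-scores against 500 random hg19 background probes. Variable regions are seed direct-repeat (DR0–DR5) sites, all their single-nucleotide variants and half-site ablations.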

Row | Sequence | PBM binding z-score
1 | CCTGCTCGGTCAATGGTCAGCTAAAGCAGCTCGC | -0.375
2 | AATACAGGGTCATTAGGCCAGAGTAGGTACGAAT | 4.61
3 | CGAACTAGGTCCCCAGGACAGTGAAGAGGTTGGA | -0.892
4 | CCGACTAGGTTACGAGGGGGCATTCAGTGCGAAT | 4.96
5 | CCCAGTAGGTTACGAGGGGGCATTCAGTGCGAAT | 5.29
6 | CTCGAAAGGTCGAGCTCAGGTGAGTATACCAAAC | 2.71
7 | CTATGTATGTTAAGGGGGTCATTCAGTTTGAAAG | 6.64
8 | AATACAGGGTCACTAGGTCAGAGTAGGTACGAAT | 5.25
9 | ATCGAAAGGTCGAAGGTGACTATACCCACCCGAA | 2.9
10 | CCGAGTAGGTTACGAGGGGGCGTTCAGTGCGAAT | 4.72
11 | CTATGTAGGTAAAGGGGGTCATTCAGTTTGAAAG | 6.95
12 | TCGAGTAGGTTACGGGGGCATTCAAGGATGAAGA | 3.74
13 | ATACGTAGGTTATCGGGTCATTCAGTTTGCGCAT | 5.06
14 | ACAGACAGGTGAGTGAAGGTCACTCAGCTGGACG | 2.73
15 | ATATGTAGGTTACGTCCGGGTCATTCAGGCTATG | 4.14
16 | CGAACTAGGTCCTTGACAGGACAGTGAATAGTAA | -0.351
17 | CTATGTAGGTTAAGGGGGTAATTCAGTTTGAAAG | 3.5
18 | CAAAGTAGGTCAAGGTCAAAGTCGGTTTGTGCCA | 5.27
19 | TCGAGTAGGTTTCGGGGGCATTCAGGGATGAAGA | 2.7
20 | CCGAGTAGGTTACGAGGGGGCCTTCAGTGCGAAT | 1.73

Row | Sequence | PBM binding z-score
21 | CTATGTAGGTTAAGGGGGTCATTCAATTTGAAAG | 7.18
22 | TCGAGTAGGTTACGGGGGCAATCAGGGATGAAGA | 3.22
23 | CTATGTAGGTTATGGGGGTCATTCAGTTTGAAAG | 7.53
24 | CGAACTAGGTCAAACGACAGTGAAAGGCGACGTA | 1.43
25 | CCTACTGGGCCGAGGTCATTGATCAGTCAAAGCA | 4.12
26 | CCTAGCAGGCCAATCGGGGTCACTCAAGGCTTGA | 5.36
27 | TCTAGCAGGCCATAGGGTCACTCAAGAGGTACGG | 2.62
28 | ACTTGGAGGACAAAGGTCAGAGCTACGCCAGTGA | 3.58
29 | ATATGTAGTTTAGGGTCATTCAGAAAGTAGGGAA | 4.64
30 | CGTCAAAGTTCAAGGTAAAGTAACAGAAAGCAGC | 3.4
31 | CGAACTAGGTCAAAGGACAGTGGAAGGCGACGTA | 1.21
32 | AGAATGAGGTTACCAAAGATCAGTGAAACGCTTG | 1.45
33 | CAAACTAGGTCACAGAGGTCGAAGTCCGTGCGTA | 6.75
34 | CGTCCAAGGTCAATGCTAGGTCACTGAAAGCATT | 5.55
35 | ACTAGTTGGTAAGCTGAGGTCACACACAATTCGG | 3.71
36 | AATACAGGGTCACTAGGCCCGAGTAGGTACGAAT | 3.96
37 | CGAACTAGGTCAAAGGACTGTGAAAGGCGACGTA | 1.14
38 | TCGAGTAGGTTACGGGGGCATCCAGGGATGAAGA | 3.51
39 | TCTTGTTGATCAAAGGTTAAGAAAGCCGAAGCCT | 1.56
40 | CCGAGTAGGTTACGAGGGGGCATCCAGTGCGAAT | 4.75
